Structures are written as SMILES. Records with an inconclusive call do not appear. Active and inactive are the calls of the source. The call rests on the fitted dose curve; in most records, active means well fitted curve in the direction sought with a large enough effect; inconclusive means small, poorly fitted or top-dose-only effect, or another doubt; inactive means no such curve, though single readings can be large; an effect the other way counts as inactive or inconclusive.

The nature of assay [1]: Quantitative High-Throughput drug screen in 47 multiple myeloma cell lines against the NCATS MIPE library collection: NCIH929_DSMZ cell viability assay (AID 1918978). Further: nearly all actives have a fitted effect of over 35% in size. Further: potency means the concentration at half of the fitted maximal effect. The method, boiled down: (§1)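 Myeloma cells (500/well) treated with MIPE 4.0 compounds for 48 h at 37 °C, 5% CO2. Viability read as ATP via CellTiter-Glo luminescence after 5 min at RT; DMSO-only wells = 100%, media-only = 0% viability.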

A short description of assay [2]: Quantitative High-Throughput drug screen in 47 multiple myeloma cell lines against the NCATS MIPE library collection: OCIMY1_PLB cell viability assay (AID 1918979). Further: series mostly up to about 46 µM; nearly all actives have a fitted effect of over 35% in size. In short, it runs like this: as §1
A short description of assay [3]: Quantitative High-Throughput drug screen in 47 multiple myeloma cell lines against the NCATS MIPE library collection: MM1S_ATCC cell viability assay (AID 1918980). Further: nearly all actives have a fitted effect of over 45% in size. Further: potency means the concentration at half of the fitted maximal effect. In short, it runs like this:
as §1

A short description of assay [4]: Quantitative High-Throughput drug screen in 47 multiple myeloma cell lines against the NCATS MIPE library collection: LP1_DSMZ cell viability assay (AID 1918982). Further: nearly all actives have a fitted effect of over 35% in size. Further: potency means the concentration at half of the fitted maximal effect. In short, it runs like this: as §1
Assay [5] is described as follows: Quantitative High-Throughput drug screen in 47 multiple myeloma cell lines against the NCATS MIPE library collection: L363_DSMZ cell viability assay (AID 1918984). Further: nearly all actives have a fitted effect of over 40% in size. Further: potency means the concentration at half of the fitted maximal effect. In short, it runs like this: as §1
A short description of assay [6]: Quantitative High-Throughput drug screen in 47 multiple myeloma cell lines against the NCATS MIPE library collection: MM1R_ATCC cell viability assay (AID 1918981). Further: nearly all actives have a fitted effect of over 35% in size. Further: potency means the concentration at half of the fitted maximal effect. The method, boiled down:
as §1

Assay [7] can be described thus: Quantitative High-Throughput drug screen in 47 multiple myeloma cell lines against the NCATS MIPE library collection: KMS28PE_JCRB cell viability assay (AID 1918983). Further: nearly all actives have a fitted effect of over 35% in size. Further: potency means the concentration at half of the fitted maximal effect. In short, it runs like this:
as §1

A short description of assay [8]: Quantitative High-Throughput drug screen in 47 multiple myeloma cell lines against the NCATS MIPE library collection: KMS34_JCRB cell viability assay (AID 1918985). Further: nearly all actives have a fitted effect of over 40% in size. In short, it runs like this: as §1

Take `CCCCCN(C)CCC(O)(P(=O)(O)O)P(=O)(O)O`: the Potency entry in assay [1], in assay [2], in assay [3], in assay [4] and in assay [5] was “inactive” in each case.
With `O=C(CCc1ccc(O)cc1)c1c(O)cc(O)cc1O[C@@H]1O[C@H](CO)[C@H](O)[C@H](O)[C@H]1O`, the Potency entry in assay [1], in assay [2], in assay [6], in assay [4] and in assay [5] was “inactive” throughout.
For the compound `CCOC(=O)O[C@]1(C(=O)OCCl)CC[C@@H]2[C@H]3CCC4=CC(=O)C=C[C@]4(C)[C@@H]3[C@@H](O)C[C@@]21C`, the Potency entry in assay [1], in assay [2], in assay [6] and in assay [5] was “inactive” throughout.
Regarding `O=c1c(-c2ccc(O)cc2)coc2cc(O[C@@H]3O[C@H](CO)[C@H](O)[C@H](O)[C@H]3O)ccc12`, the Potency entry in assay [1], in assay [2], in assay [3], in assay [7] and in assay [5] was “inactive” in each case.
As for `CNC(=O)c1ccc2cc(C3(O)CCn4cncc43)ccc2c1` (stereo not given), the Potency entry in assay [1], in assay [2], in assay [6], in assay [4] and in assay [7] was “inactive” throughout.
Consider `COc1cc(NC(=O)c2ccc(-c3ccc(Cl)cc3)o2)cc(OC)c1`, for which the Potency was 2.64 µM (active) in assay [1] and 1.05 µM (active) in assay [3]. Moreover, the Potency entry in assay [6] and in assay [4] was “inactive” in each case.
Regarding `CNC(=O)c1ccccc1Sc1ccc2c(C=Cc3ccccn3)n[nH]c2c1`, the Potency was 20.9 µM (active) in assay [1], 16.6 µM (active) in assay [3], 23.5 µM (active) in assay [4] and 5.26 µM (active) in assay [7].
As for `CON=C(C(=O)N[C@@H]1C(=O)N2C(C(=O)OCOC(=O)C(C)(C)C)=C(C=Cc3scnc3C)CS[C@H]12)c1csc(N)n1`, the Potency in assay [1] was 20.9 µM (active); in assay [6], 18.7 µM (active). For the same compound, in assay [4], the Potency entry is “inactive”.
As to `N#C[C@H]1C[C@H]2C[C@@H]2N1C(=O)[C@@H](N)C12CC3CC(CC(O)(C3)C1)C2`, the Potency result in assay [1], in assay [4], in assay [7], in assay [5] and in assay [8] was “inactive” each time. Also, the Potency in assay [3] is 4.18 µM (active).
For `CC(=Cc1ccccc1)C=C1SC(=S)N(CC(=O)O)C1=O`, the Potency result in assay [1], in assay [3], in assay [6], in assay [4], in assay [7] and in assay [8] was “inactive” in each case.
On to `CC[C@H]1OC(=O)[C@H](C)[C@@H](O[C@H]2C[C@@](C)(OC)[C@@H](O)[C@H](C)O2)[C@H](C)[C@@H](O[C@@H]2O[C@H](C)C[C@H](N(C)C)[C@@H]2O)[C@](C)(O)C[C@@H](C)CN(C)[C@H](C)[C@@H](O)[C@]1(C)O`, for which the Potency result in assay [1] and in assay [4] was “inactive” each time. In addition, the Potency in assay [3] was 18.7 µM (active).
In the case of `COC(=O)N[C@H](C(=O)N1CCC[C@@H]1c1ncc(-c2ccc(-c3ccc(-c4cnc([C@@H]5CCCN5C(=O)[C@@H](NC(=O)OC)C(C)C)[nH]4)cc3)cc2)[nH]1)C(C)C`, the Potency in assay [1] was 26.4 µM (active); in assay [6], 26.4 µM (active); in assay [4] it was 18.7 µM (active); in assay [5], 29.6 µM (active).
On to `N#Cc1ccc(NC(=O)Nc2ccccc2Br)c2n[nH]nc12`, for which the Potency is 18.7 µM (active) in assay [1], 26.4 µM (active) in assay [3] and 13.2 µM (active) in assay [5]. In addition, the Potency result in assay [6], in assay [4], in assay [7] and in assay [8] was “inactive” each time.
`CC(C)C[C@H](CC(=O)O)C(=O)N[C@@H](Cc1c[nH]c2ccccc12)C(=O)N[C@@H](C)c1ccccc1`: the Potency result in assay [1], in assay [4], in assay [5] and in assay [8] was “inactive” in each case. In addition, the Potency in assay [3] is 1.66 µM (active).
Turning to `O=C(O)c1ccccc1C(=O)Nc1ccc(-c2ccccc2)cc1`, the Potency entry in assay [1], in assay [6], in assay [4], in assay [7] and in assay [5] was “inactive” in each case.
In the case of `C[N+](C)(C)CC(=O)O`, the Potency entry in assay [1], in assay [3], in assay [6], in assay [7] and in assay [5] was “inactive” throughout.
Turning to `COc1cccc(-c2cc(=O)c3ccccc3o2)c1N`, the Potency in assay [1] is 0.332 µM (active); in assay [6] it was 5.9 µM (active).
Regarding `N#CC(=C(N)Sc1ccccc1N)C(C#N)=C(N)Sc1ccccc1N`, the Potency in assay [1] is 14.8 µM (active); in assay [6], 1.18 µM (active); in assay [5], 10.5 µM (active). Further, the Potency result in assay [2] was “inactive”.
As for `O=C(Nc1c(Cl)cncc1Cl)c1ccc(OC(F)F)c(OCC2CC2)c1`, the Potency in assay [1] and in assay [3] was 23.5 µM (active) throughout. Also, the Potency result in assay [6], in assay [4], in assay [7] and in assay [5] was “inactive” each time.
In the case of `Cc1ccc(C(C)(O)c2nc3ccccc3s2)c(C)c1` (stereo not given), the Potency entry in assay [1], in assay [2], in assay [4], in assay [5] and in assay [8] was “inactive” in each case.
For the compound `COC1CCC(N(C(=O)C2CCC(C)CC2)c2cc(C3=CCCCC3)sc2C(=O)O)CC1` (stereo not given), in assay [1], the Potency was 23.5 µM (active). Also, the Potency entry in assay [3], in assay [4] and in assay [5] was “inactive” each time.
Turning to `CC(C)(C(=O)NCC(F)(F)C(F)(F)F)C(=O)N[C@@H]1C(=O)Nc2ccccc2-c2ccccc21`, the results for the Potency in assay [1], in assay [3] and in assay [5] were 16.6 µM (active), 13.2 µM (active) and 3.72 µM (active), respectively. Moreover, the Potency result in assay [4] and in assay [7] was “inactive” throughout.
With `CN(C[C@@H]1COCCO1)S(=O)(=O)Nc1ccc2ccc3ncc(-c4cnn(C)c4)cc3c(=O)c2c1`, the results for the Potency in assay [1], in assay [3] and in assay [6] were 7.43 µM (active), 16.6 µM (active) and 18.7 µM (active), respectively.
